# Screen size: about 65,000 compounds; about 2,100 (3.2%) showed an effect of 50% or more. The median lay at about -52%. The list comes from a sample in which strong results are over-represented; it also holds similar structures and randomly drawn compounds.
# Tested on: Plasmodium falciparum
# Assay: Screen against P. falciparum Asexual Blood Stage (ABS), at 5uM
# Assay type: functional, Dd2
# Details: tested at 5 uM
row,Compound,INHIBITION
1,O=C1c2cc(Br)cc(Br)c2OCC1(CN1CCCC1)CN1CCCC1,-65.9%
2,O=C(NCCn1ccnc1)N1CCCC1c1ccsc1 (configuration not stated),-159%
3,CCc1cc(N2CCCNCC2)n2nc(C)c(C)c2n1,54.5%
4,CC(C)NC(=O)N1CC[C@@H](N(C)C)[C@@H]1Cc1ccccc1,16.7%
5,N#CCCCS(=O)(=O)NC1(c2cccc(Br)c2)CC1,-148%
6,CCO[C@H]1C[C@@H](O)C12CCN(C1Cc3ccccc3C1)CC2,-26.8%
7,Cc1csc(CCCNc2ccc(S(N)(=O)=O)cc2C#N)n1,-9.07%
8,CCc1ccc2nc(C)cc(C(=O)N[C@@H]3CCCNC3)c2c1,64.5%
9,CCCS(=O)(=O)N1CCC2(CC1)CN(CC1CCOC1)c1ccccc12 (configuration not stated),50.8%
10,Fc1ccc(-n2cccn2)c(CN2CCCCC2CCn2ccnc2)c1 (configuration not stated),7.69%
11,O=C(NC1CCNCC1)C1(N2CCCCC2)Cc2ccccc2C1,62.9%
12,O=C(NCCCn1ccnc1)N1CCCC1c1ccncc1 (configuration not stated),-65.7%
13,N#Cc1cccc(OCCN2CCCC2C(=O)NCC(F)(F)F)c1 (configuration not stated),1.9%
14,CN(C)c1nc2c(c(N3CCC4(CC3)CNC(=O)C4)n1)CCCC2,-6.41%
15,CN(C)CCOCC1CN(Cc2cccs2)Cc2ccnn2C1 (configuration not stated),63.4%
16,N#Cc1cc(F)ccc1CN1CCCC1Cn1cccn1 (configuration not stated),-48.4%
17,Cc1nn(C)c(C)c1-c1cc(-c2cc(CC(=O)O)cs2)nc(N)c1C#N,-66.5%
18,CC(NCc1ccc(C(C)(C)C)cc1)c1ccc(S(C)(=O)=O)cc1 (configuration not stated),-7.37%
19,Cc1noc(-c2ccnc(Oc3ccccc3CN3CCCCC3)c2)n1,-36.8%
20,CC(=O)N1CCN(C(=O)Nc2ccccc2)CC2(CC(=O)N(C)C2)C1 (configuration not stated),13.6%
21,Clc1ccc(CN(CCN2CCOCC2)Cc2cccnc2)c(Cl)c1,35.4%
22,O=S(=O)(NCC1(O)CCOc2ccccc21)c1ccc(Cl)s1 (configuration not stated),-88.4%
23,NC(=O)c1cccnc1N1CCN(c2ncnc3c2CCNC3)CC1,-103%
24,Cc1cccc(CN(Cc2ccccn2)Cc2ncc(C(C)(C)C)o2)c1,60.4%
25,Cc1cccc(CC(=O)N2CCCC(c3n[nH]c4nccnc34)C2)c1 (configuration not stated),-9.5%
26,c1cnnc(N2CCCC2CNCc2csc(-c3ccco3)n2)c1 (configuration not stated),41.4%

row,Compound,INHIBITION
1,CCOCC1CN(C(=O)c2cnccn2)Cc2cnn(CC3CC3)c21 (configuration not stated),-127%
2,CCN1CCc2cc(-c3cncn3CCNC3CCS(=O)(=O)C3)ccc21 (configuration not stated),3.68%
3,COc1c(CNC2(c3ccc(Cl)cc3)CCC2)c(C)nn1C,60.5%
4,O=C([C@@H]1CCO[C@@H]2CCN(Cc3cccs3)C[C@H]21)N1CCCCO1,-36.6%
5,CC(=O)c1cc(Br)cc(F)c1OCC(=O)NC(C)C,-96.4%
6,COc1ccc(OC)c(CNCCc2cc(F)cc3c2OCOC3)c1,66.3%
7,CN(C)CCCNC(=O)c1ccc(N(C)S(C)(=O)=O)cc1Cl,-70.5%
8,Cc1[nH]c2ccccc2c1-c1ccnc(N[C@@H](CO)C(C)C)n1,-9.36%
9,Cc1nc(CN2CCN(C3CCOC3)Cc3cccnc32)cs1 (configuration not stated),-78.6%
10,Nc1cc2c(nn1)CCN(C(=O)CCCC1CCCCC1)C2,-83.9%
11,CCOc1ccccc1CNC1CCCN(Cc2noc(C)n2)C1 (configuration not stated),48.7%
12,CCS(=O)(=O)N1CCC(NC(=O)c2cc3ccccc3cc2O)CC1,6.29%
13,CCc1nc(CN2CCN(C(=O)C3(C#N)CCCC3)CC2)cs1,-79.7%
14,COc1ccccc1CNC(Cc1cccs1)c1nc(C)c(C)s1 (configuration not stated),59.8%
15,Cc1ccc(CN2CCS(=O)(=O)C(C)(C)C2)cc1C,-98.2%
16,CN(Cc1ccncc1)Cc1nccn1Cc1ccccc1,-37.9%
17,Cc1nn(-c2ccccc2)c(C)c1-c1ccnc(N2CCC(O)CC2)n1,-309%
18,CC(C)(C)NC(=O)CN1CCCNCC1,-113%
19,O=C(Nc1nc2c(s1)CNCC2)C1CC1,-117%
20,NC(=O)NC(=O)CCSCc1coc(-c2ccc(F)cc2)n1,-58.5%
21,CCC(CO)NCc1ccc(-c2ccccc2F)o1 (configuration not stated),-35.5%
22,CNC(=O)C1(c2cnccn2)CCCN1C(=O)c1cccc(C)n1 (configuration not stated),-80.1%
23,CCOCC(O)CN1CCN(C(=O)c2ccc(OC)cc2)CC1 (configuration not stated),-24.3%
24,Cc1ccc(S(=O)(=O)N2C[C@H]3C[C@H](NC(=O)c4ccccn4)[C@H]3C2)cc1,-55.2%
25,COCc1nc(CNC(=O)C(C)n2ccnc2C(C)C)no1 (configuration not stated),-14.3%
26,Cc1cc(-c2nccs2)nc(C2CCN(Cc3ccc(F)cc3)CC2)n1,62.9%

# Source: ChEMBL document CHEMBL4513216, “Probing the Open Global Health Chemical Diversity Library for Multistage-Active Starting Points for Next-Generation Antimalarials” (ACS Infect Dis, 2020)
